Results filed as inconclusive are left out. Active and inactive are the calls of the source. Unless noted, calls follow the shape of the dose curve; as a rule, active = well fitted curve in the direction sought with a large enough effect in the repeat runs; inconclusive = weak or mixed curves; inactive = no such curve, though single readings can be large; an effect the other way counts as inactive or inconclusive.

Potency data for 10 molecules are collected here from PubChem BioAssay (Tox21).

A short description of assay [1]: qHTS assay to identify small molecule agonists of the RXR signaling pathway - cell viability counter screen (AID 1159529).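 Also: HEK 293T cells carrying an RXR-alpha UAS beta-lactamase reporter; series mostly up to about 77 µM; nearly all actives have a fitted effect of over 50% in size.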 The method in brief:
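HEK 293T RXRa-bla cells, 2% CS-FBS; 5 h settle; cpd 16 h 37 C, 5% CO2; CellTiter-Glo 30 min RT, luminescence. Tetraoctyl ammonium bromide as positive control.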

Assay [2] is described as follows: qHTS assay to identify small molecule antagonists of the retinoid acid receptor (RAR) signaling pathway - cell viability counter screen (AID 1159551). Also: nearly all actives have a fitted effect of over 35% in size. In a few lines:
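In this counter screen, the RARE-luciferase line C3RL4 was exposed for 6 h at 37 C and 5% CO2 to compounds with retinol at 1 uM final. Cellular ATP, read by luminescence, served as the viability measure.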
(In qHTS, concentration-response curves come from the screen itself.)

A short description of assay [3]: qHTS assay to identify small molecule antagonists of the retinoic acid receptor (RAR) signaling pathway (AID 1159552; also: nearly all actives have a fitted effect of over 50% in size). In a few lines: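 Cells of the C3RL4 line were seeded, incubated overnight, then dosed with compounds in DMSO followed immediately by retinol (1 uM final). Six hours later luciferase detection reagent went in; signal was measured after 30 min at RT.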

A short description of assay [4]: qHTS assay to identify small molecule agonists of the retinoic acid receptor (RAR) signaling pathway (AID 1159553). The method in brief: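 In this cell-based screen, 1,000 C3RL4 cells per well were cultured overnight, dosed with test chemicals in DMSO for 6 hr, and assessed for RARE luciferase luminescence.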
Assay [5] can be described thus: qHTS assay to identify small molecule antagonists of the estrogen related receptor (ERR) signaling pathway from Tox21 library - cell viability counter screen (AID 1224834). Also: nearly all actives have a fitted effect of over 30% in size. The method in brief: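 Counter screen run in ERR cells (2,000 cells/well): cells pre-incubated 6 h, then treated with compounds for 17.5 h at 37 C. Fluorescence was read 30 min after CellTiter-Fluor addition.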

Assay [6] concerns the target Luciferin 4-monooxygenase (Photinus pyralis) (UniProt P08659). As to the kind of experiment: qHTS assay to identify small molecule inhibitors of firefly luciferase (AID 1224835). Also: nearly all actives have a fitted effect of over 25% in size. Also: potency is read from the fitted curve at half-maximal effect. The method in brief: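 Biochemical qHTS: compounds run as interplate titrations against purified firefly enzyme, with D-luciferin and ATP each at its KM concentration. Light output recorded by CCD imaging.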

Assay [7] is described as follows: qHTS assay to identify small molecule antagonists of the constitutive androstane receptor (CAR) signaling pathway - cell viability counter screen (AID 1224837). Also: series mostly up to about 92 µM; nearly all actives have a fitted effect of over 45% in size. The method in brief:
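CITCO at 50 nM final was added alongside compounds (15 concentrations) to double-stable hCAR/CYP2B6-2.2kb HepG2 cells. Following 23 hr at 37 C, cell viability was quantified by CellTiter-Fluor fluorescence intensity.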

Assay [8] has as its target Nuclear receptor subfamily 1 group I member 3 (Homo sapiens) (UniProt Q14994). As to the kind of experiment: qHTS assay to identify small molecule antagonists of the constitutive androstane receptor (CAR) signaling pathway (AID 1224838). Also: nearly all actives have a fitted effect of over 40% in size. In a few lines: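 Inhibition of CITCO-driven (50 nM final) CYP2B6 reporter expression is measured in HepG2 cells stably carrying hCAR. Fifteen compound concentrations are applied for 24 h at 37 C, followed by luciferase luminescence.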

The target is the same in assay [9]. As to the kind of experiment: qHTS assay to identify small molecule agonists of the constitutive androstane receptor (CAR) signaling pathway (AID 1224839). Also: series mostly up to about 92 µM; nearly all actives have a fitted effect of over 15% in size. In a few lines:
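HepG2-CYP2B6-hCAR cells, 2500/well, 4 h pre-incubation; compounds 15 conc.; PK11195 0.75 uM final; 24 h, 37 C/5% CO2; ONE-Glo luciferase read.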

The nature of assay [10]: qHTS assay to identify small molecule antagonists of the estrogen related receptor signaling pathway with the pleiotropic PPARgamma coactivator (PGC) from Tox21 10K library - cell viability counter screen (AID 1224840; active = well fitted cell-killing curve with a large enough effect in the repeat runs, not every such curve was filed as active; also: nearly all actives have a fitted effect of over 40% in size). In a few lines:
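Readout: fluorescence intensity from CellTiter-Fluor after 30 min at 37 C/5% CO2. Preceded by 17.5 h treatment of PGC/ERR cells with DMSO-dissolved compounds, added 6 h post-seeding.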

The target in assay [11] is Thyrotropin receptor (Homo sapiens) (UniProt P16473). As to the kind of experiment: qHTS assay to identify small molecule agonists of the thyroid stimulating hormone receptor (TSHR) signaling pathway (AID 1224843; calls by dose curve; also: nearly all actives have a fitted effect of over 45% in size). In a few lines:
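Agonist-mode screen: TSHR HEK293 cells received test chemicals for half an hour at room temperature, then HTRF cAMP detection reagents for one hour prior to fluorescence measurement. Each chemical ran as a 15-concentration series, triplicated.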

A short description of assay [12]: qHTS assay to identify small molecule agonists of the constitutive androstane receptor (CAR) signaling pathway - cell viability counter screen (AID 1224836). Also: series mostly up to about 92 µM; nearly all actives have a fitted effect of over 45% in size. The method in brief: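 HepG2-CYP2B6-hCAR, 2500 cells/well, 4 h pre-incubation; cpd 15 conc + PK11195 0.75 uM final; 23 h, 37 C/5% CO2; CellTiter-Fluor, fluorescence.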
Assay [13] in a line: qHTS assay to identify small molecule antagonists of the estrogen related receptor signaling pathway with the pleiotropic PPARgamma coactivator (PGC) from Tox21 10K library (AID 1224841; call rule not given here; also: actives are mostly falling curves and most rising ones were filed inactive; nearly all actives have a fitted effect of over 50% in size; also: potency is read from the fitted curve at half-maximal effect). In a few lines: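 One-Glo luminescence, measured after half an hour at room temperature, quantified reporter output of PGC/ERR cells. These had been plated at 2,000 per well, incubated 6 h, dosed with compounds in DMSO, then kept 18 h at 37 C.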

A short description of assay [14]: qHTS assay to identify small molecule agonists of the estrogen related receptor signaling pathway with the pleiotropic PPARgamma coactivator (PGC) from Tox21 10K library (AID 1224842). Also: nearly all actives have a fitted effect of over 15% in size. The method in brief: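 PGC/ERR reporter cell line, 2,000 cells per well, incubated 6 h at 37 C before 23 nL compound in DMSO was added. After 18 h at 37 C, One-Glo luminescence read following 30 min at room temperature.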

Chain of Luciferin 4-monooxygenase (Photinus pyralis) (P08659 whole entry, looked up): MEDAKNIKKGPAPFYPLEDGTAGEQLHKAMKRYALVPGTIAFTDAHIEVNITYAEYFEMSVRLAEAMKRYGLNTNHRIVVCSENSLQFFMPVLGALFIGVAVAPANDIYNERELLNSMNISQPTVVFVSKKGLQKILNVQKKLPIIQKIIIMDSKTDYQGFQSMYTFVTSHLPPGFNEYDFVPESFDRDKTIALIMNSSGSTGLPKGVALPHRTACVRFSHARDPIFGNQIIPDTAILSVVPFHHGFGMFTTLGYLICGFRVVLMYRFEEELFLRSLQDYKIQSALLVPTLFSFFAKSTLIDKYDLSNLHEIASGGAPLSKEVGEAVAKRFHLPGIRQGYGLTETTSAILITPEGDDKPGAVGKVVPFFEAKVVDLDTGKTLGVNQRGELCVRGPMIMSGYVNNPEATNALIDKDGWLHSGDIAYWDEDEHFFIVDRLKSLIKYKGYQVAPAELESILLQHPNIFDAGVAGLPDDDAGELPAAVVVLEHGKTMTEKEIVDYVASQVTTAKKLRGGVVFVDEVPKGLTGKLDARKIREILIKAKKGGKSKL
Chain of Thyrotropin receptor (Homo sapiens) (P16473 whole entry, looked up): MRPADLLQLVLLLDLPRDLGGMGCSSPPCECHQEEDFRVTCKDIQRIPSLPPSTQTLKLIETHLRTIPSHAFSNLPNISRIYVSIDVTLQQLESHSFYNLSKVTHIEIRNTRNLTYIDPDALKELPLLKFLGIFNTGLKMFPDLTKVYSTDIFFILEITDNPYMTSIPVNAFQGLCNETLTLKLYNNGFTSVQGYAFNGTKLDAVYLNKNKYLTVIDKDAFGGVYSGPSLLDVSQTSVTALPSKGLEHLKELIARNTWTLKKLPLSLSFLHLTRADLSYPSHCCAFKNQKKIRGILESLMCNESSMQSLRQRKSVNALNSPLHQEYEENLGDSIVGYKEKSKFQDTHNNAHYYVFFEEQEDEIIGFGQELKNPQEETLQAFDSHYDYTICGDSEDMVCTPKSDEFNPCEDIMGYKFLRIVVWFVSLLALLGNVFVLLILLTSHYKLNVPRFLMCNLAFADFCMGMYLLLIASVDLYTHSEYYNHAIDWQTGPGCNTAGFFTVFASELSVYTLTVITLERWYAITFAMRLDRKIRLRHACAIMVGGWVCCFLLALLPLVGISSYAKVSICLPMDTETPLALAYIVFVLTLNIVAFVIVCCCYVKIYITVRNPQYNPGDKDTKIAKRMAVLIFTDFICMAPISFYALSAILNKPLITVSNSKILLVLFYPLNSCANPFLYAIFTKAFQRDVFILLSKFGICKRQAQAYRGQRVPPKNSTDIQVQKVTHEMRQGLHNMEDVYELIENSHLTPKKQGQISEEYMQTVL
Chain of Nuclear receptor subfamily 1 group I member 3 (Homo sapiens) (Q14994 whole entry, looked up): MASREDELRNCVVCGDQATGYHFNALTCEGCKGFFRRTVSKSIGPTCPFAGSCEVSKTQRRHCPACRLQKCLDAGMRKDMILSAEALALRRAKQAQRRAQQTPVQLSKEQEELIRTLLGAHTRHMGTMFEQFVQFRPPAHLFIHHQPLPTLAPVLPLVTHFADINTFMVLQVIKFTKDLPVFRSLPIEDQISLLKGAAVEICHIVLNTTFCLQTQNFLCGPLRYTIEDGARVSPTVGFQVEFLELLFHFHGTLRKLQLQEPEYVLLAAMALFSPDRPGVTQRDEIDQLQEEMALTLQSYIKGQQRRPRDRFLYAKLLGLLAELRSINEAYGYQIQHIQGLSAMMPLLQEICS

As for `Cc1ccc2c(C)cccc2c1`, the Potency entry in assay [1], in [2], in assay [3], in [4], in assay [5] and in assay [6] was “inactive” in each case. Moreover, the Potency result in assay [7], in assay [8], in [9], in assay [10] and in [11] was “inactive” in each case.

On to `Clc1ccccc1`, for which the Potency result in assay [1], in [2], in assay [3], in assay [4], in assay [5] and in assay [6] was “inactive” each time. Besides, the Potency result in assay [12], in assay [7], in [8], in [9], in assay [10] and in assay [13] was “inactive” each time. In addition, the Potency entry in assay [14] and in assay [11] was “inactive” in each case.

As to `C1CS1`, the Potency result in assay [1], in [2], in [3], in assay [4], in assay [5] and in assay [6] was “inactive” throughout. Besides, the Potency entry in assay [12], in assay [7], in assay [8], in [9], in assay [10] and in assay [14] was “inactive” in each case. Also, the Potency entry in [11] is “inactive”. In assay [13], the Potency was 19.8 µM (active).

Turning to `N#CC1(N=NC2(C#N)CCCCC2)CCCCC1`, the Potency result in assay [1], in [2], in assay [3], in assay [4], in [5] and in assay [6] was “inactive” each time. For the same molecule, the Potency entry in assay [12], in assay [7], in [8], in assay [10], in [13] and in [14] was “inactive” in each case.

Turning to `CCOP(=S)(OCC)Oc1ccc(S(C)=O)cc1` (stereo unspecified), the Potency entry in assay [1], in assay [2], in assay [3], in assay [4], in assay [5] and in [6] was “inactive” in each case. The Potency result in assay [7], in assay [8], in assay [9], in [10], in [13] and in assay [14] was “inactive” each time. Besides, in assay [11], the Potency entry was “inactive”.

Turning to `CC(Cl)C(=O)O` (stereo unspecified), the Potency entry in assay [1], in assay [2], in assay [3], in assay [4], in assay [5] and in assay [6] was “inactive” throughout. Further, the Potency entry in [12], in assay [8], in assay [9] and in assay [10] was “inactive” in each case.

As to `CCC1(CCC(C)C)C(=O)NC(=O)NC1=O`, the Potency entry in assay [1], in assay [2], in [3], in assay [4], in assay [5] and in assay [6] was “inactive” each time. Further, the Potency result in assay [12], in [7], in assay [8] and in [10] was “inactive” each time.

As to `CCCCCBr`, the Potency entry in assay [1], in [2], in [3], in assay [4], in assay [5] and in [6] was “inactive” each time. Also, the Potency result in assay [12], in [7], in assay [8], in assay [10] and in [11] was “inactive” in each case.

As for `COCc1cnc(C2=NC(C)(C(C)C)C(=O)N2)c(C(=O)O)c1` (stereo unspecified), the Potency result in assay [1], in assay [2], in assay [3], in assay [4], in assay [5] and in [6] was “inactive” each time. In addition, the Potency entry in assay [12], in assay [7], in assay [8], in assay [9] and in [10] was “inactive” in each case.

Regarding `C=CCc1ccc(OC(=O)Cc2ccccc2)c(OC)c1`, the Potency result in assay [1], in assay [2], in assay [3], in assay [4], in assay [5] and in assay [12] was “inactive” in each case. Also, the Potency result in assay [7], in assay [8] and in [10] was “inactive” in each case. The Potency in [6] is 25.2 µM (active).
